Experiment [1] addresses Cytochrome P450 3A4 (Homo sapiens) (UniProt P08684). Description: qHTS Assay for Inhibitors and Substrates of Cytochrome P450 3A4 (AID 884). Further: nearly all actives have a fitted effect of over 50% in size. Further: potency means the concentration at half of the fitted maximal effect. On activity change, negative = inhibition: on the % scale 0 is the no-effect control and ±100 the full control effect. Summed up: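 Luminescent readout of luciferin produced by CYP3A4 (20 nM) dealkylation of Luciferin-PPXE, 25 uM (its KM). NADPH-driven reaction ran 60 min at RT after 10 min compound preincubation; data scaled to 57 uM ketoconazole as 100% inhibition.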
(In qHTS, concentration-response curves come from the screen itself.)

Experiment [2] in a line: Confirmation and Secondary Assay for Modulators of Hemoglobin Beta Chain Splicing at IVS2 654 locus (AID 910).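 Further: HeLa cells stably carrying EGFP split by mutant beta-globin IVS2-654 intron; % of control where 0% means no effect.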 In outline: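 HeLa cells stably expressing EGFP interrupted by β-globin IVS2-654 intron, seeded overnight in Opti-MEM/2% FCS, then treated 2 days at 37 °C. Restored splicing read as total peak GFP intensity per well by laser scanning cytometry (488 nm excitation, 500–520 nm emission); 500 nM antisense PNA as control.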

Experiment [3] in a line: Confirmation and Secondary Assay for Modulators of Hemoglobin Beta Chain Splicing at IVS2 705 locus (AID 930).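 Further: HeLa cells stably expressing the EGFP-705 splicing reporter; GFP fluorescence per well restored by corrected splicing of the IVS2-705 intron in EGFP; % of control where 0% means no effect.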 In outline: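 HeLa cells stably carrying EGFP interrupted by mutant beta-globin intron 2 (IVS2-705) treated 2 days at 37C with compound; 500 nM antisense PNA as control. Correct splicing read as total peak GFP intensity per well by laser-scanning cytometry.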
Experiment [4] is described as follows: qHTS Assay for Lipid Storage Modulators (AID 1519; calls by dose curve; on activity change, negative = inhibition: on the % scale 0 is the no-effect control and ±100 the full control effect). Particulars: Drosophila S3 cells, BODIPY lipid droplet/cell ratio, laser cytometry, cells loaded with oleic acid; for activity change, negative = inhibition: at 57.5 µM (top of the series). Summed up:
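Cells seeded at 5,000 per well were treated with compounds over a concentration series and loaded with oleic acid (400 uM, as added). Lipid droplet fluorescence (488 nm excitation, 500-530 nm channel) was read by laser-scanning cytometry and normalized to 20 uM Triacsin C.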

Experiment [5] has as its target Ubiquitin carboxyl-terminal hydrolase 1 (Homo sapiens) (UniProt O94782). As to the kind of experiment: Inhibitors of USP1/UAF1: Pilot qHTS (AID 504865).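 Further: rhodamine fluorescence freed from ubiquitin-rhodamine substrate followed over time; top concentration of the series differs between compounds; on the % scale 0 is the no-effect control and ±100 the full control effect; nearly all actives have a fitted effect of over 35% in size.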 In outline: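 USP1/UAF1 complex (1nM) preincubated with compound 15 min at room temperature, then Ub-Rho substrate (150nM final) added. Fluorescence read kinetically at 480/540 nm, 6 reads every 60 seconds. Buffer: 50mM HEPES pH 7.8, 0.5mM EDTA, 0.1 mg/ml BSA, 1mM TCEP, 0.01% Tween-20.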

Setting [6] is: measured here: cell count channel max response.
Setting [7] is: measured here: lipid channel max response.

Molecules are shown by their SMILES. Records with an inconclusive call do not appear. Activity calls are given as the source filed them. Unless noted, the call rests on the fitted dose curve; in most records, active means well fitted curve in the direction sought with a large enough effect; inconclusive means small, poorly fitted or top-dose-only effect, or another doubt; inactive means no such curve, though single readings can be large; an effect the other way counts as inactive or inconclusive. Peptide text beside a SMILES is read from it.

Ubiquitin carboxyl-terminal hydrolase 1 (Homo sapiens), sequence (O94782 whole entry, looked up): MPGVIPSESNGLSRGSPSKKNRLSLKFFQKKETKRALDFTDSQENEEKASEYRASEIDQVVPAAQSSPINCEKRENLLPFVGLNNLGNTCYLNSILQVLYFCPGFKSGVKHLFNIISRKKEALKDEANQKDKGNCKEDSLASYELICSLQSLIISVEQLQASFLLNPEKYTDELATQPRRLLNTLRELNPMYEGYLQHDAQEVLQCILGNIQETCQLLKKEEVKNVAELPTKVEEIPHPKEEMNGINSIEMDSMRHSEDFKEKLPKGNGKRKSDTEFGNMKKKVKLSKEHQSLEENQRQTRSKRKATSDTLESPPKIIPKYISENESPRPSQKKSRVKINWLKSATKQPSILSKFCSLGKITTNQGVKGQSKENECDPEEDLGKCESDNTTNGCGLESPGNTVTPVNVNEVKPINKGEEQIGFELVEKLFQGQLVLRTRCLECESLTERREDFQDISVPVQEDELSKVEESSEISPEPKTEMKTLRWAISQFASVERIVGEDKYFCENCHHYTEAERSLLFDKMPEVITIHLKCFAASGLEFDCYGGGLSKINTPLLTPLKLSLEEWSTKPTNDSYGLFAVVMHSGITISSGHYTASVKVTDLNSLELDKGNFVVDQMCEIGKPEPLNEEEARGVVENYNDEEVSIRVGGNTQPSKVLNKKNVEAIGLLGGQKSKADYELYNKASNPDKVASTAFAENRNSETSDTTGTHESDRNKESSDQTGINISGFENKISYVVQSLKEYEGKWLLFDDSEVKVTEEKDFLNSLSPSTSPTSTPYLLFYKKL
Cytochrome P450 3A4 (Homo sapiens), sequence (P08684 whole entry, looked up): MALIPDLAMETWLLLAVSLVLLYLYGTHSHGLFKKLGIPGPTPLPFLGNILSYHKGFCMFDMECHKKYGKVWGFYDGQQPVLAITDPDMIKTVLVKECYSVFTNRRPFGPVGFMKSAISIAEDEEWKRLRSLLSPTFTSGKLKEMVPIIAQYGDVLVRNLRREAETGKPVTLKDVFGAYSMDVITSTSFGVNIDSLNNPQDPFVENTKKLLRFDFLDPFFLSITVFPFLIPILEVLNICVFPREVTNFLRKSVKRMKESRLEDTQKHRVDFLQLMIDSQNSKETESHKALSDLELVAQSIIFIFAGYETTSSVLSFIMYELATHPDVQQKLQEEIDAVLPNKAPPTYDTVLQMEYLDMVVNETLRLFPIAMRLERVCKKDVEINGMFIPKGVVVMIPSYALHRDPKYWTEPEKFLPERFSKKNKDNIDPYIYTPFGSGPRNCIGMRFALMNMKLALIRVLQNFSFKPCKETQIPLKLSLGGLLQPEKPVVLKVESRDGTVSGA

As to `CCCCCCCCCCCCC(C(=O)O)C(C)C(=O)O` (stereo unspecified), the Potency entry in experiment [1], in experiment [2], in experiment [3] and in experiment [5] was “inactive” each time. In addition, the activity change, negative = inhibition in experiment [4] is 4.67% (inactive). Moreover, the max response in experiment [4] (setting [6]) turned out to be 6.54%; in experiment [4] (setting [7]), 14%.

Turning to `Nc1nc(Cl)c2ncn(C3OC(CO)C(O)C3O)c2n1` (stereo unspecified), the Potency entry in experiment [1], in experiment [2], in experiment [3] and in experiment [5] was “inactive” in each case. Besides, the activity change, negative = inhibition in experiment [4] is 1.75% (inactive). For the same compound, the max response is -10% in experiment [4] (setting [6]) and -7.18% in experiment [4] (setting [7]).

In the case of `COc1cc2c3cc1Oc1cc(ccc1O)CC1c4c(cc(OC)c(O)c4Oc4ccc(cc4)CC3N(C)CC2)CC[N+]1(C)C` (stereo unspecified), the Potency entry in experiment [1], in experiment [2], in experiment [3] and in experiment [5] was “inactive” throughout. Also, in experiment [4], the activity change, negative = inhibition was 4.12% (inactive). The max response in experiment [4] (setting [6]) is -2.85%; in experiment [4] (setting [7]), 6.31%.

For the compound `COc1cccc(/C=C/C(=O)O)c1C(C)C`, the Potency entry in experiment [1], in experiment [2], in experiment [3] and in experiment [5] was “inactive” throughout. Moreover, the activity change, negative = inhibition in experiment [4] is 9.75% (inactive). Also, the max response in experiment [4] (setting [6]) was 13%; in experiment [4] (setting [7]), 26.7%.

With `OCC1OC(n2cnc3c(NCc4ccco4)ncnc32)C(O)C1O` (stereo unspecified), the Potency result in experiment [1], in experiment [2], in experiment [3] and in experiment [5] was “inactive” in each case. In addition, the activity change, negative = inhibition in experiment [4] is -0.247% (inactive). In addition, the max response in experiment [4] (setting [6]) was -4.44%; in experiment [4] (setting [7]) it was -3.92%.

On to `C=C1C(N)CC2CC1C2(C)C` (stereo unspecified), for which the Potency entry in experiment [1], in experiment [2], in experiment [3] and in experiment [5] was “inactive” throughout. The activity change, negative = inhibition in experiment [4] was 1.08% (inactive). The max response in experiment [4] (setting [6]) amounted to 14%; in experiment [4] (setting [7]), 14.9%.

Turning to `O=C/C=C/c1ccc(O)cc1`, the Potency result in experiment [1], in experiment [2], in experiment [3] and in experiment [5] was “inactive” throughout. Further, the activity change, negative = inhibition in experiment [4] was 4.82% (inactive). Moreover, the max response in experiment [4] (setting [6]) worked out at 10.7%; in experiment [4] (setting [7]) it was 16.6%.

In the case of `CC(=O)OC1CC(OC(C)=O)[C@]2(C)C(CC(OC(C)=O)[C@]3(C)C2CC[C@@]2(C)C(c4ccoc4)OC(=O)C4O[C@]432)C1(C)C` (stereo partly specified), the Potency in experiment [1] was 1.26 µM (active). Also, the Potency result in experiment [2], in experiment [3] and in experiment [5] was “inactive” in each case. The activity change, negative = inhibition in experiment [4] is 0.867% (inactive). Besides, the values for the max response in experiment [4] (setting [6]) and in experiment [4] (setting [7]) were -4.64% and -0.493%, respectively.

In the case of `CCOC(=O)C(CCc1ccccc1)NC(C)C(=O)N1CCCC1C(=O)O` (stereo unspecified), the Potency entry in experiment [1], in experiment [2], in experiment [3] and in experiment [5] was “inactive” throughout. Also, the activity change, negative = inhibition in experiment [4] is 10.8% (inactive). For the same compound, the max response in experiment [4] (setting [6]) was found to be 9.89%; in experiment [4] (setting [7]) it was 24.1%.

With `CC(=O)OCC1OC(n2cnc3c(Cl)nc(Cl)nc32)C(OC(C)=O)C1OC(C)=O` (stereo unspecified), the Potency result in experiment [1], in experiment [2], in experiment [3] and in experiment [5] was “inactive” in each case. For the same compound, the activity change, negative = inhibition in experiment [4] was -4.18% (inactive). For the same compound, the max response was determined as 15.8% in experiment [4] (setting [6]) and 12.7% in experiment [4] (setting [7]).

For `CC(CCC(=O)O)C1CCC2C3CC(O)[C@@H]4CC(O)CC[C@]4(C)C3CC[C@@]12C` (stereo partly specified), the Potency result in experiment [1], in experiment [2], in experiment [3] and in experiment [5] was “inactive” in each case. Besides, the activity change, negative = inhibition in experiment [4] is 6.93% (inactive). Moreover, the max response in experiment [4] (setting [6]) stood at 12.9%; in experiment [4] (setting [7]), 20.4%.

Turning to `COC1C(O)C(CO)OC1n1cnc2c(=O)[nH]c(N)nc21` (stereo unspecified), the Potency result in experiment [1], in experiment [2], in experiment [3] and in experiment [5] was “inactive” throughout. Also, in experiment [4], the activity change, negative = inhibition was 5.46% (inactive). The max response was 13.5% in experiment [4] (setting [6]) and 20.7% in experiment [4] (setting [7]).

As to `NCCCCC(N)C(=O)NC(Cc1ccc(O)cc1)C(=O)NC(CCCCN)C(=O)O` (stereo not drawn) (H-Lys-Tyr-Lys-OH; configuration not given here), the Potency entry in experiment [1], in experiment [2], in experiment [3] and in experiment [5] was “inactive” each time. In addition, the activity change, negative = inhibition in experiment [4] is 1.3% (inactive). Also, the max response in experiment [4] (setting [6]) came to 3.42%; in experiment [4] (setting [7]), 5.58%.

Regarding `CCC(C)C(NC)C(=O)O` (stereo unspecified), the Potency entry in experiment [1], in experiment [2], in experiment [3] and in experiment [5] was “inactive” throughout. The activity change, negative = inhibition in experiment [4] was 5.09% (inactive). Besides, the max response in experiment [4] (setting [6]) is 17.4%; in experiment [4] (setting [7]), 24.1%.

As to `CCC1OC(=O)C(C)[C@@H](O[C@H]2C[C@@](C)(OC)C(O)C(C)O2)C(C)[C@@H](O[C@@H]2OC(C)CC(N(C)C)C2O)[C@](C)(O)CC(C)/C(=N\OCOCCOC)[C@H](C)C(O)[C@]1(C)O` (stereo partly specified), the Potency entry in experiment [1], in experiment [2], in experiment [3] and in experiment [5] was “inactive” each time. Besides, in experiment [4], the activity change, negative = inhibition is 7.24% (inactive). In addition, the max response was 27.8% in experiment [4] (setting [6]) and 41% in experiment [4] (setting [7]).

Regarding `CSc1ncnc2c1ncn2C1OC(CO)C(O)C1O` (stereo unspecified), the Potency result in experiment [1], in experiment [2], in experiment [3] and in experiment [5] was “inactive” throughout. Besides, in experiment [4], the activity change, negative = inhibition was -6.93% (inactive). Besides, the results for the max response in experiment [4] (setting [6]) and in experiment [4] (setting [7]) were -18.3% and -24.7%, respectively.

Turning to `CC(C)=CCc1c(O)cc(C)oc1=O`, the Potency entry in experiment [1], in experiment [2], in experiment [3] and in experiment [5] was “inactive” throughout. Moreover, the activity change, negative = inhibition in experiment [4] is 0.619% (inactive). Besides, the max response in experiment [4] (setting [6]) was 9.29%; in experiment [4] (setting [7]), 11.1%.

For the compound `COC1[C@H](OC(N)=O)C(O)[C@H](Oc2ccc3c(O)c(NC(=O)c4ccc(O)c(CC=C(C)C)c4)c(=O)oc3c2C)OC1(C)C` (stereo partly specified), the Potency entry in experiment [1], in experiment [2], in experiment [3] and in experiment [5] was “inactive” each time. Also, the activity change, negative = inhibition in experiment [4] is 8.38% (inactive). For the same compound, the max response in experiment [4] (setting [6]) was 13.2%; in experiment [4] (setting [7]), 25.2%.
